Experimental data reported in PubChem BioAssay.
Some of the results follow. Activity calls are given as the source filed them.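 Rule for the calls, unless noted: active = ratio signal rise beyond 5 SD above unstimulated control wells' mean, seen in both duplicate runs; inactive = the rest.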

Experiments:
[1] = nonspecific voltage dye response without TRPC6 – cell-based, parental HEK293, counter-screen for TRPC6 modulator project, confirmation (AID 488924;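 active = membrane potential signal moves up or down beyond 5 SD from buffer-only wells, on both duplicate plates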); conditions: parental HEK293, membrane potential dye fluorescence; at 10 µM
[2] = membrane potential response modulators in host HEK293 cells – cell-based, second counter-screen, parental HEK293, membrane potential dye, counter-screen for TRPC6 modulator project, confirmation (AID 488926;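 active = membrane potential signal drops by more than 5 SD from the mean control signal, in both duplicate plates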;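 for inhibition: plate controls were acetylcholine ECmax control wells for no effect and buffer only wells for full effect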); conditions: parental HEK293, membrane potential dye fluorescence, at 10 µM, after compound, maximal acetylcholine stimulation; stronger effect = higher value
[3] = system: Transient receptor potential cation channel subfamily C member 4 (mouse); assay: off-target membrane potential effects via mouse TRPC4 – cell-based, HEK293 TRPC4/mu-opioid, membrane potential dye, selectivity assay for TRPC6 modulator project, confirmation (AID 488927;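 active = membrane potential signal moved up or down beyond 5 SD of buffer control wells, in both duplicate plates, actives on both sides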;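 for percent change from control (negative = decrease, positive = increase): plate controls were assay buffer wells for no effect and DAMGO maximal-effect wells for full effect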); conditions: membrane potential fluorescence, at 10 µM
[4] = system: TRPC4 (transient receptor potential cation channel C4), mouse; assay: DAMGO-evoked mouse TRPC4 response blockade – cell-based, second screen, HEK293 TRPC4/mu-opioid, membrane potential dye, selectivity assay for TRPC6 modulator project, confirmation (AID 488928;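 active = drop in membrane potential signal beyond 5 SD of the control wells in both duplicate plates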;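 note: TRPC4 counter screen for TRPC6 hits run under conditions tuned for TRPC6 not TRPC4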); conditions: membrane potential dye fluorescence, at 10 µM, stimulated with maximal-effect DAMGO; stronger effect = higher value
[5] = biological target: Short transient receptor potential channel 6 (Mus musculus) (UniProt Q61143); assay: blockers of TRPC6 cation channel activity – HEK293 cells, membrane potential dye, duplicate, confirmation (AID 488960;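 active = fluorescence ratio falls more than 5 SD below the full-stimulation control mean, in both duplicate runs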;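 for inhibition: integrated fluorescence ratio of peak minus minimum over baseline after agonist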); conditions: ACh-evoked depolarization, at 10 µM; stronger effect = higher value
Sequence of Short transient receptor potential channel 6 (Mus musculus) (Q61143 whole entry, looked up): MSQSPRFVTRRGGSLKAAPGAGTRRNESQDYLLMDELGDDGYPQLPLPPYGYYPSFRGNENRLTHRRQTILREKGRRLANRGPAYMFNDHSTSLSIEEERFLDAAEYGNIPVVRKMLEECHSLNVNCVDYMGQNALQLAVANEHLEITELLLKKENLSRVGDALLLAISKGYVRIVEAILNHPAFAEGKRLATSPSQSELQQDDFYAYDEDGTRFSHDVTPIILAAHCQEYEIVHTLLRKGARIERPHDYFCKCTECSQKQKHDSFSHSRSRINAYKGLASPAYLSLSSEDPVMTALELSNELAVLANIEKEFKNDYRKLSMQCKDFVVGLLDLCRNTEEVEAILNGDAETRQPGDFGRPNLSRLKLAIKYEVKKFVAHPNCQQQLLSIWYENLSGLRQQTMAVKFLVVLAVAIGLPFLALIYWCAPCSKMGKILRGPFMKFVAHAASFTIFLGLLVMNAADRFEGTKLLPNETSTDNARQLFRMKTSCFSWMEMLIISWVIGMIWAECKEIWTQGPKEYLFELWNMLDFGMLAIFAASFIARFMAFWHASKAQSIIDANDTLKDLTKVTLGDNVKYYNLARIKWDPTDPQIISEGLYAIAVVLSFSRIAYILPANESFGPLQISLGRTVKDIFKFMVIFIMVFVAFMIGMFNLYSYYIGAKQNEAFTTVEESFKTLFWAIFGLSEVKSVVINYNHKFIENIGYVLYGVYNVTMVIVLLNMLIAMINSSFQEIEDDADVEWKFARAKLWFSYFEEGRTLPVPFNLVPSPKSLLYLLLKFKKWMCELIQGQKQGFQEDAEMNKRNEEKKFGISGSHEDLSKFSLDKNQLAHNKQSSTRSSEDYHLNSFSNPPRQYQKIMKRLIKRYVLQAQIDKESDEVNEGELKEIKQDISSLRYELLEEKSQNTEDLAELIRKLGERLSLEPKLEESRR

[6] = biological target: Short transient receptor potential channel 6 (Mus musculus) (UniProt Q61143); assay: mouse TRPC6 channel activators, confirmation, HEK293 cells, membrane potential dye, duplicate (AID 488961); conditions: HEK293-TRPC6 membrane potential dye fluorescence, FDSS, at 10 µM; stronger effect = higher value;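 for activation: plate controls were buffer EC0 wells for no effect and acetylcholine ECmax response for full effect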

Structure (SMILES): O=C(CN1CCCCCC1)N1c2ccccc2Sc2ccc(C(F)(F)F)cc21
- membrane potential signal change [1]: 122% (active)
- outcome [2]: inactive
- percent change from control (negative = decrease, positive = increase) [3]: 18.5% (active)
- outcome [4]: inactive
- inhibition [5]: 46.5% (active)
- outcome [6]: inactive

Structure (SMILES): CCN1CCN(c2nc(Nc3cc(OC)ccc3OC)nc(Nc3cc(OC)ccc3OC)n2)CC1
- outcome [1]: inactive
- outcome [2]: inactive
- outcome [3]: inactive
- inhibition [4]: 55.5% (active)
- outcome [5]: inactive
- outcome [6]: inactive

Structure (SMILES): CN(CC(=O)Nc1ccccc1[N+](=O)[O-])Cc1ccc(Br)cc1
- outcome [1]: inactive
- outcome [2]: inactive
- outcome [3]: inactive
- inhibition [4]: 29% (active)
- outcome [5]: inactive
- outcome [6]: inactive

Structure (SMILES): CCN(CC)CCNc1nc(-c2ccc(OC(F)F)cc2)c(C)s1
- outcome [1]: inactive
- outcome [2]: inactive
- outcome [3]: inactive
- inhibition [4]: 50.5% (active)
- outcome [5]: inactive
- outcome [6]: inactive

Structure (SMILES): Cc1cc(N2CCN(S(=O)(=O)c3ccc(C)c(C)c3)CC2)c2ccccc2n1
- outcome [1]: inactive
- outcome [2]: inactive
- percent change from control (negative = decrease, positive = increase) [3]: -10.5% (active)
- inhibition [4]: 65% (active)
- outcome [5]: inactive
- outcome [6]: inactive

Structure (SMILES): CC(NC(=S)Nc1ccc(OC(F)F)cc1)c1ccc(F)cc1 (configuration not stated)
- outcome [1]: inactive
- outcome [2]: inactive
- percent change from control (negative = decrease, positive = increase) [3]: -14.5% (active)
- outcome [4]: inactive
- outcome [5]: inactive
- outcome [6]: inactive

Structure (SMILES): CCC(C)(C)NC(=O)CN(C(=O)CCC(=O)Nc1nccs1)c1ccc2c(c1)OCO2
- outcome [1]: inactive
- outcome [2]: inactive
- outcome [3]: inactive
- outcome [4]: inactive
- outcome [5]: inactive
- outcome [6]: inactive

Structure (SMILES): O=C(NC1C2CC3CC(C2)CC1C3)c1ccc(N2CCNCC2)c([N+](=O)[O-])c1 (configuration not stated)
- membrane potential signal change [1]: -120% (active)
- outcome [2]: inactive
- percent change from control (negative = decrease, positive = increase) [3]: -22% (active)
- inhibition [4]: 70.5% (active)
- inhibition [5]: 57.5% (active)
- outcome [6]: inactive

Structure (SMILES): COc1ccc(-c2nnc(NC(=O)CS(=O)(=O)c3ccc(Cl)cc3)o2)c(OC)c1
- membrane potential signal change [1]: 86% (active)
- outcome [2]: inactive
- outcome [3]: inactive
- outcome [4]: inactive
- outcome [5]: inactive
- activation [6]: 46.5% (active)

Structure (SMILES): Cc1nc(N=C(N)N)nc2c(C)cccc12
- membrane potential signal change [1]: -235% (active)
- inhibition [2]: 76.5% (active)
- percent change from control (negative = decrease, positive = increase) [3]: -42.5% (active)
- inhibition [4]: 60% (active)
- inhibition [5]: 67.5% (active)
- outcome [6]: inactive

Structure (SMILES): O=C1CN(C(=O)c2ccccc2F)C(c2ccc(F)cc2)c2cc(F)ccc2N1 (configuration not stated)
- membrane potential signal change [1]: 106% (active)
- outcome [2]: inactive
- percent change from control (negative = decrease, positive = increase) [3]: 26.5% (active)
- outcome [4]: inactive
- outcome [5]: inactive
- outcome [6]: inactive

Structure (SMILES): COc1ccc(Cl)cc1NC(=O)CCS(=O)(=O)c1cc2c(cc1C)NC(=O)CO2
- outcome [1]: inactive
- outcome [2]: inactive
- percent change from control (negative = decrease, positive = increase) [3]: -9.5% (active)
- outcome [4]: inactive
- outcome [5]: inactive
- outcome [6]: inactive
